Compound activity from PubChem BioAssay.
TcdB GH inh: inhibitors of Clostridioides difficile toxin B glycohydrolase | P18177 | TcdB glycohydrolase enzymatic assay, plate reader | inhibition, % at 9.99 µM | hit rate 0.24% among 350,000; in the data active = inhibition above about 10%
FBA Mtb inh: Mtb fructose-bisphosphate aldolase inhibition | AID 588726 | purified M. tuberculosis FBA, fluorescence read-out | hit rate 2.3% among 360,000 | inhibition, % at 1 µM | P9WQA3;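 note: 0% = vehicle and 100% = reference inhibitor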
GDH-TPI counter-1: inhibits GDH-TPI coupling enzymes, artifact for Mtb FBA screen | GDH-TPI coupled enzyme counterscreen, NADH absorbance | inhibition, % at 4.8 µM | hit rate 1.2% among 360,000; in the data active = inhibition above about 30%;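 note: 0% = DMSO wells and 100% = wells lacking the enzyme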
PrPC TRFRET: cell surface PrPC inhibition, primary TR-FRET screen. P04156. TR-FRET read-out. inhibition, % at 13.8 µM. hit rate 0.43% among 370,000. AID 720596; in the data active = inhibition above about 24%; note: 0% = median of the test wells and 100% = reference compound wells
Y pestis TopoI: inhibitors of Yersinia pestis topoisomerase I; hit rate 0.064% among 360,000; activity, % at 10 µM; Y. pestis Topo-I cleavage product accumulation, plate reader; AID 504884; in the data active = activity above about 50%, passing the limit was not always enough; inconclusive = no clear call, values can overlap the other calls
Mtb FBA inh conf: confirmation of M. tuberculosis fructose-bisphosphate aldolase inhibitors; shares compounds with FBA Mtb inh; purified M. tuberculosis FBA, fluorescence read-out; inhibition, % at 1 µM; hit rate 78% among 5,600;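 note: 0% = vehicle wells and 100% = reference inhibitor wells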
GDH-TPI counter-2: GDH-TPI inhibition counter-screen for FBA inhibitors | shares compounds with FBA Mtb inh | GDH-TPI coupled enzyme counterscreen, fluorescence | inhibition, % at 1 µM | hit rate 81% among 5,600; in the data active = inhibition above about 10%
GDH-TPI DR: counter-screen for M. tuberculosis FBA inhibitors: GDH-TPI dose response; IC50, µM; hit rate 79% among 170; shares compounds with FBA Mtb inh; AID 652145; GDH-TPI coupled enzyme assay, fluorescence, artifact counterscreen; call rule not given here
Starred values were filed as active, the others as inactive; ? = inconclusive; · = no result given; + = active, no number. Only some compounds are listed: those with a hit (about 3.2% of all), similar ones and a draw of the others. Cut-off read from the data, not from the text of the source, unless noted: active = inhibition above about 27%; inactive = the rest.

SMILES	TcdB GH inh	FBA Mtb inh	GDH-TPI counter-1	PrPC TRFRET	Y pestis TopoI	Mtb FBA inh conf	GDH-TPI counter-2	others
Cc1ccc(-n2cnc(=O)c3cccnc32)cc1	·	1.1	-4.6	0.2	5.9	·	·
Cc1cc2nc(/C=C/c3nc4cc(C)c(C)cc4[nH]3)[nH]c2cc1C	0.6	37.2*	8.2	5.5	-1.4	149.6*	84.8*
Cc1ccc(NC(=S)/C(=C(\[O-])c2ccc(Cl)s2)[n+]2cccc(CO)c2)cc1C	0.0	-6.6	1.9	-3.7	21.8	·	·
CCCNC(=O)N1C[C@H](C)[C@@H](OC)CN(C)C(=O)c2ccc(NC(C)=O)cc2OC[C@@H]1C	0.7	·	·	·	·	·	·
Cc1ccc(-c2cnc3c(c2)C(=O)N([C@@H](C)CO)C[C@@H](C)[C@@H](CN(C)C(=O)Cc2ccccc2)O3)cc1	-1.1	·	·	·	·	·	·
C[C@H](CO)N1C[C@H](C)[C@H](CN(C)S(=O)(=O)c2cn(C)cn2)OCCCC[C@H](C)Oc2ccc(NC(=O)CCC(F)(F)F)cc2C1=O	0.5	·	·	·	·	·	·
CCC(=O)N1C[C@H](O)COC[C@@H]2O[C@H](CC(=O)NCc3ccccc3Cl)CC[C@H]21	0.3	·	·	·	·	·	·
O=C(NN=Cc1ccc(N(CCCl)CCCl)cc1)C(=O)c1c[nH]c2ccccc12	-4.9	-2.1	43.2*	11.7	8.3	·	·
CC(C)CCn1c(=O)c2ccccc2n2c(=S)[nH]nc12	-0.8	0.8	-2.7	-0.9	2.2	·	·
Cc1noc(C)c1NC(=O)N(C)C[C@@H]1Oc2ccc(NC(=O)CCN3CCOCC3)cc2C(=O)N([C@@H](C)CO)C[C@@H]1C	0.0	·	·	·	·	·	·
COC(=O)C[C@H]1C[C@@H]2c3cc(NC(=O)Nc4ccccc4)ccc3O[C@@H]2[C@H](CO)O1	1.4	·	·	·	·	·	·
Cc1nn(CC(=O)Nc2ccc3c(c2)nc2n3CCN(C3CCCCC3)C2)c(=O)c2ccccc12	2.4	50.9*	-1.2	-7.8	15.1	129.6*	101.4*
COc1ccc(-c2cc(=Nc3ccc(C)cc3)c3ccccc3o2)cc1	·	28.6*	20.8	-7.2	7.1	107.8*	76.6*
N#CCc1ccc(Oc2ncc(C(F)(F)F)cc2Cl)cc1	1.4	43.7*	-0.3	-0.9	8.4	122.6*	101.7*
CCc1cc(=O)oc2cc(C)cc(O)c12	2.4	4.7	6.1	0.3	-1.8	·	·
CCCC(=O)Nc1ccc2c(c1)C(=O)NC2=O	0.6	33.0*	0.9	-4.0	8.7	114.9*	88.4*
Cc1cc(N2CCOCC2)nc2ccc(NC(=O)CCC(=O)N3CCN(c4ccccc4F)CC3)cc12	1.1	49.6*	15.5	-9.7	26.7	76.4*	54.9*
Cc1noc(C)c1NC(=O)Nc1ccc2c(c1)C(=O)N([C@@H](C)CO)C[C@H](C)[C@H](CN(C)S(C)(=O)=O)O2	-0.2	·	·	·	·	·	·
N#Cc1c(NCCCO)nc(-c2ccco2)c2c1CCCC2	·	27.0*	6.0	-6.8	1.4	51.8*	43.6*
COc1ccc(S(=O)(=O)Nc2ccc3c(c2)C(=O)N([C@@H](C)CO)C[C@@H](C)[C@@H](CN(C)C(=O)CCCN(C)C)OCCCC[C@H](C)O3)cc1	0.3	·	·	·	·	·	·
CCN1[C@H](C(=O)OC)[C@@H](CO)[C@@H]2Cn3c(ccc(-c4cccc(C(=O)N(C)C)c4)c3=O)[C@@H]21	1.0	·	·	·	·	·	·
Cc1cc(C)c2oc(-c3cccc(N)c3)nc2c1	-0.3	51.8*	9.6	1.1	-8.2	18.8	7.2	GDH-TPI DR=0.879*
Cn1ccc2c(-c3ccc(C(F)(F)F)cc3)cc3c(c21)C1CCC3C1 (stereo unspecified)	0.8	34.5*	·	5.2	·	56.0*	47.0*
COc1ccc(S(=O)(=O)Nc2ccc3c(c2)C(=O)N([C@H](C)CO)C[C@@H](C)[C@@H](CN(C)C(=O)NC2CCCCC2)OCCCC[C@@H](C)O3)cc1	0.5	·	·	·	·	·	·
Cc1c(Cc2ccccc2)c(=O)oc2cc(OC(C)C(=O)NCC3CCC(C(=O)O)CC3)c(Cl)cc12 (stereo unspecified)	1.2	33.5*	28.4	-1.5	15.8	+	189.9*
SMILES	TcdB GH inh	FBA Mtb inh	GDH-TPI counter-1	PrPC TRFRET	Y pestis TopoI	Mtb FBA inh conf	GDH-TPI counter-2	others
COC(=O)c1cc(C#N)c(N2CC(C)OC(C)C2)nc1C (stereo unspecified)	1.6	35.0*	4.8	-5.0	5.2	65.2*	44.0*
CCCn1nc2cc(C(=O)NC3CCc4ccccc43)ccc2c1OCC (stereo unspecified)	-1.2	39.5*	0.5	-1.1	7.2	71.4*	63.7*
COCCNC(=O)c1cc2c(=O)[nH]c3ccccc3c2s1	1.1	77.9*	19.0	0.9	-4.5	102.2*	84.0*
O=C(O)CCN1C(=O)c2ccc(NC(=O)Cc3ccc(Cl)cc3)cc2C1=O	-7.9	31.4*	6.0	6.7	-5.0	167.0*	153.7*
N#Cc1c(N)nc2c(c1-c1ccncc1)CCCCC2	·	-0.7	17.5	-2.9	5.2	·	·
COc1ccc(NC(=O)N(C)C[C@@H]2Oc3ccc(NC(=O)Cn4cnnn4)cc3CC(=O)N([C@@H](C)CO)C[C@H]2C)cc1	0.3	·	·	·	·	·	·
Cc1nc2ccc(NC(=O)c3cccs3)cc2s1	0.6	-0.4	2.4	11.3	0.3	·	·
O=c1oc2cc(O)ccc2cc1-c1nc2c(s1)CCc1ccccc1-2	·	37.9*	-6.6	-0.8	-1.4	·	+
COc1ccc2nc3oc(C(=O)N4CC(C)CC(C)C4)cc3cc2c1 (stereo unspecified)	·	55.6*	16.5	·	19.2	-0.7	-3.6
CCc1ccc2oc(-c3cccc(N)c3)nc2c1	·	62.6*	3.8	0.4	-9.8	126.9*	103.8*
COc1ccc(CN2CC3(CN(C(=O)C4CCC4)C3)c3c(n(C)c4cc(OC)ccc34)[C@@H]2CO)cc1	-1.4	·	·	·	·	·	·
O=C(Nc1ccc(-c2nc3c(ccc4ccccc43)o2)cc1)c1ccco1	4.6	54.5*	48.2*	4.0	4.7	106.6*	102.8*
Cn1c(-c2cccs2)nc2ccccc21	0.0	59.4*	-4.4	-15.0	2.4	11.1	-4.1	GDH-TPI DR=2.6*
Cc1ccc(O)c(-c2cc3ccccc3[nH]2)c1	·	52.4*	15.9	-2.7	-5.5	71.1*	44.7*
CCNc1ccccc1C(=O)O	0.2	77.7*	2.9	4.5	3.8	-5.3	-6.6
COC(=O)C1CCN(C(=O)c2cc(-c3ccco3)nc3ccccc23)CC1	-1.2	108.8*	21.8	-7.9	-10.7	53.6*	42.9*
C/C=C/c1cnc2c(c1)C(=O)N([C@@H](C)CO)C[C@H](C)[C@@H](CN(C)S(=O)(=O)c1ccc(OC)cc1)O2	0.0	·	·	·	·	·	·
COCCCn1c(CCC(=O)O)ccc1-c1cccs1	·	33.9*	3.4	-2.9	3.9	34.0*	26.1*
Cc1ccc(S(=O)(=O)N(C)C[C@H]2OCCCC[C@@H](C)Oc3ccc(NC(=O)Nc4cccc5ccccc45)cc3C(=O)N([C@@H](C)CO)C[C@H]2C)cc1	-0.9	·	·	·	·	·	·
COCC(=O)N1C[C@H](C)[C@H](OC)CN(C)C(=O)c2ccc(NC(=O)c3ccccc3)cc2OC[C@H]1C	-2.6	·	·	·	·	·	·
CCCNC(=O)c1cc2c(c(-c3cccc(-c4cccc(OC)c4)c3)n1)[C@@H](CCO)N([S@](=O)C(C)(C)C)C2	-2.7	·	·	·	·	·	·
